Laboratory results as given in PubChem BioAssay (NCATS).
Results filed as inconclusive are left out. A call without a number means that no potency is given here. Active and inactive are the calls of the source. The call rests on the fitted dose curve; in most records, active means well fitted inhibition curve with a large enough effect; inconclusive means small, poorly fitted or top-dose-only effect; inactive means flat fitted curve, though single readings scatter.

How the values were obtained:
Test in all cases: qHTS profiling for inhibitors of Plasmodium falciparum proliferation (AID 504749); further: nearly all actives have a fitted effect of over 60% in size
Conditions in all cases: P. falciparum in erythrocytes, SYBR Green DNA, 72 h; series mostly up to 28.7 µM
CP305 = system: CP305
Outline: (§1)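 P. falciparum-infected erythrocytes (0.3% parasitemia, 2.5% hematocrit) incubated with compound 72 h at 37 C, 5% CO2. Parasite DNA detected by SYBR Green after lysis, overnight at room temperature; normalised to 0.29 uM artemisinin and DMSO.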

CP315 = system: CP315
Outline: as §1

CP325 = system: CP325
Outline: as §1

CP329 = system: CP329
Outline: as §1

DFO2036 = system: DFO2036
Outline: as §1

DIV14 = system: DIV14
Outline: as §1

DIV17 = system: DIV17
Outline: as §1

DIV30 = system: DIV30
Outline: as §1

Dd2 = system: Dd2
Outline: as §1

CP335 = system: CP335
Outline: as §1
Potency means the concentration at half of the fitted maximal effect.

Row | Compound | Potency (CP305) | Potency (CP315) | Potency (CP325) | Potency (CP329) | Potency (DFO2036) | Potency (DIV14) | Potency (DIV17) | Potency (DIV30) | Potency (Dd2) | Potency (CP335)
1 | Nc1ccc(N=Nc2ccccc2)c(N)n1 | inactive | inactive | inactive | inactive | inactive | inactive | inactive | inactive | inactive | 
2 | Cn1c(=O)c2c(ncn2CCOC(=O)C(C)(C)Oc2ccc(Cl)cc2)n(C)c1=O | inactive | inactive | inactive | inactive |  | inactive | inactive | inactive | inactive | inactive
3 | CCOC(=O)c1c[nH]c2cc(OCC(C)C)c(OCC(C)C)cc2c1=O | 0.0675 µM (active) |  | 0.0601 µM (active) |  | 0.1 µM (active) | 0.151 µM (active) | 0.338 µM (active) |  | 0.141 µM (active) | 0.0675 µM (active)
4 | C/C(=C\C(=O)OCCCCCCCCC(=O)O)C[C@@H]1OC[C@H](C[C@@H]2O[C@H]2[C@@H](C)[C@H](C)O)[C@@H](O)[C@H]1O |  |  |  |  |  |  |  |  | 0.178 µM (active) | 0.151 µM (active)
5 | CNC(=O)[C@H](Cc1c[nH]c2ccccc12)NC(=O)[C@@H](CC(=O)NO)CC(C)C |  | inactive |  |  |  |  |  |  |  | 
6 | CS(=O)(=O)c1ccc([C@@H](O)[C@@H](COC(=O)CN)NC(=O)C(Cl)Cl)cc1 |  |  |  |  |  | inactive | inactive | inactive | 6.31 µM (active) | 
7 | C=C1C(CCl)(CCl)C2(Cl)C(Cl)C(Cl)C1(Cl)C2(Cl)Cl (centres undefined) | 3.79 µM (active) |  | 3.79 µM (active) | 6.75 µM (active) | 2 µM (active) | 1.69 µM (active) | 1.9 µM (active) | 1.69 µM (active) | 2.24 µM (active) | 3.01 µM (active)
8 | CSc1nc2cc(Oc3cccc(Cl)c3Cl)c(Cl)cc2[nH]1 | 13.5 µM (active) |  | 13.5 µM (active) | 13.5 µM (active) | 8.91 µM (active) | 9.53 µM (active) |  | 10.7 µM (active) | 14.1 µM (active) | 
9 | CCOc1cc(-c2nccc3cc(OC)c(OC)cc23)cc(OCC)c1OCC |  |  | inactive |  |  |  |  |  |  | 
10 | O=C(CCCN1CCC(C(=O)c2ccc(F)cc2)CC1)c1ccc(F)cc1 |  | inactive | inactive | inactive | inactive | 0.757 µM (active) | 4.78 µM (active) | inactive | 8.91 µM (active) | 
11 | NC(N)=NCC1COc2ccccc2O1 (centres undefined) |  | inactive |  |  |  | inactive |  | inactive |  | 
12 | CC(=O)c1ccc2c(c1)N(CCCN1CCN(CCO)CC1)c1ccccc1S2 |  |  | 16.9 µM (active) | 15.1 µM (active) |  | 7.57 µM (active) | 12 µM (active) | 16.9 µM (active) | 12.6 µM (active) | 12 µM (active)
13 | C=CC[N+]1([C@H]2C[C@H]3[C@@H]4CC[C@H]5C[C@H](O)[C@@H](N6CCOCC6)C[C@]5(C)[C@H]4CC[C@]3(C)[C@H]2OC(C)=O)CCCC1 |  |  |  |  |  | inactive | inactive |  | 10 µM (active) | 12 µM (active)
14 | CCN(CC)CCCC(C)Nc1cc(/C=C/c2ccccc2Cl)nc2cc(Cl)ccc12 (centres undefined) |  |  | 0.849 µM (active) | 6.75 µM (active) | 1 µM (active) | 4.26 µM (active) | 4.26 µM (active) | 1.69 µM (active) | 2.24 µM (active) | 2.69 µM (active)
15 | CC(C)(C)CC(C)(C)c1ccc(OCCO)cc1 | inactive |  | inactive | inactive | inactive | inactive | inactive | inactive | inactive | inactive
16 | CN(C)CCC=C1c2ccccc2C(C)(C)c2ccccc21 |  |  |  | inactive |  | 6.75 µM (active) | 6.75 µM (active) |  |  | 
17 | Cc1ncc[nH]1 | inactive |  | inactive | inactive | inactive | inactive | inactive | inactive | inactive | inactive
18 | CC(C)C1=CC2=CC[C@@H]3[C@](C)(CCC[C@@]3(C)C(=O)O)[C@H]2CC1 |  |  |  |  | inactive |  |  |  | inactive | inactive
19 | OCc1ccccc1 |  | inactive |  | inactive |  |  |  |  |  | 
20 | C=CC[C@@H]1/C=C(\C)C[C@H](C)C[C@H](OC)[C@H]2O[C@@](O)(C(=O)C(=O)N3CCCC[C@H]3C(=O)O[C@H](/C(C)=C/[C@@H]3CC[C@@H](O)[C@H](OC)C3)[C@H](C)[C@@H](O)CC1=O)[C@H](C)C[C@@H]2OC |  | 6.75 µM (active) | 4.26 µM (active) | 4.26 µM (active) | 1 µM (active) | 1.69 µM (active) | 1.69 µM (active) | 0.849 µM (active) | 0.112 µM (active) | 
21 | O=C1CCC(c2ccccc2)(C2CCN(Cc3ccccc3)CC2)C(=O)N1 (centres undefined) |  | inactive | inactive | inactive | inactive |  |  | inactive |  | 

Row | Compound | Potency (CP305) | Potency (CP315) | Potency (CP325) | Potency (CP329) | Potency (DFO2036) | Potency (DIV14) | Potency (DIV17) | Potency (DIV30) | Potency (Dd2) | Potency (CP335)
22 | C#C[C@]1(O)CC[C@@H]2[C@H]3CCC4=CC(=O)CC[C@H]4[C@H]3C(=C)C[C@@]21CC | 0.426 µM (active) | 0.478 µM (active) |  |  | inactive |  |  |  | inactive | inactive
23 | Cn1c(O)c(N=NC(N)=S)c2ccccc21 |  | inactive | inactive | inactive |  |  |  |  |  | 
24 | CC(=O)[O][Al][O]C(C)=O |  | inactive |  |  | inactive |  |  | inactive | inactive | inactive
25 | CC(CN(C)C)CN1c2ccccc2Sc2ccc(C(F)(F)F)cc21 (centres undefined) |  | inactive | inactive |  | 10 µM (active) | 5.36 µM (active) | 3.01 µM (active) |  | 3.55 µM (active) | 
26 | COc1ccc2c(c1)OC(C)(C)C(c1ccccc1)C2c1ccc(OCCN2CCCC2)cc1 (centres undefined) | 13.5 µM (active) |  | 6.75 µM (active) |  | 4.47 µM (active) | 6.75 µM (active) | 7.57 µM (active) | 12 µM (active) | 3.98 µM (active) | 3.79 µM (active)
27 | CCN(CC)CCC(=O)N1c2ccccc2Sc2ccc(Cl)cc21 |  |  |  |  |  | 5.36 µM (active) | 8.49 µM (active) |  | 5.62 µM (active) | 
28 | OCCOCCOCCO |  |  |  |  | inactive |  |  |  | inactive | inactive
29 | CCCOc1cc(N)ccc1C(=O)OCCN(CC)CC | inactive |  |  | inactive | inactive | inactive | inactive |  | inactive | 
30 | CNC(=O)c1c(I)c(C(=O)NCC(=O)Nc2c(I)c(C(=O)O)c(I)c(C(=O)NCCO)c2I)c(I)c(N(C)C(C)=O)c1I | inactive |  | inactive | inactive | inactive | inactive | inactive | inactive | inactive | inactive
31 | COc1cc(NCCCC(C)N)c2ncccc2c1 (centres undefined) | 6.75 µM (active) |  | 7.57 µM (active) |  | 11.2 µM (active) | 2.13 µM (active) | 1.35 µM (active) | 4.78 µM (active) | 2 µM (active) | 6.75 µM (active)
32 | O.O.O.O.O.O.O.O=S(=O)([O-])[O-].[Co+2] | 6.75 µM (active) |  |  | 12 µM (active) | 11.2 µM (active) |  |  | 9.53 µM (active) | 7.94 µM (active) | 6.75 µM (active)
33 | CSCCC(N)C(=O)O (centres undefined) | inactive |  | inactive | inactive | inactive | inactive | inactive |  | inactive | inactive
34 | Cn1cc(NC(=O)c2cc(NC(=O)c3cc(NC=O)cn3C)cn2C)cc1C(=O)NCCC(=N)N | 8.49 µM (active) |  | 10.7 µM (active) | 15.1 µM (active) |  | 3.38 µM (active) | 3.79 µM (active) |  |  | 8.49 µM (active)
35 | CCC(=O)c1ccc2c(c1)N(CCCN1CCN(CCO)CC1)c1ccccc1S2 | 10.7 µM (active) | 9.53 µM (active) |  |  | 8.91 µM (active) | 9.53 µM (active) | 13.5 µM (active) | 13.5 µM (active) | 5.62 µM (active) | 6.01 µM (active)
36 | O=C(OC1C[C@@H]2CC3C[C@H](C1)N2CC3=O)c1c[nH]c2ccccc12 (some centres undefined) |  | inactive | inactive | inactive | inactive | 7.57 µM (active) | 7.57 µM (active) |  | inactive | 
37 | CCCCCCCCCCCCCCCCOCCOCCOCCOCCOCCOCCOCCOCCOCCOCCOCCOCCOCCOCCOCCOCCOCCOCCOCCOCCO | 12 µM (active) | inactive |  |  |  | 13.5 µM (active) | 13.5 µM (active) |  | 11.2 µM (active) | inactive
38 | N#Cc1ccc2c(c1)N(CCCN1CCC(O)CC1)c1ccccc1S2 |  | inactive |  |  |  | 8.49 µM (active) | 9.53 µM (active) |  | 5.01 µM (active) | 
39 | CC[C@H]1OC(=O)[C@H](C)[C@@H](O[C@H]2C[C@@](C)(OC)[C@@H](O)[C@H](C)O2)[C@H](C)[C@@H](O[C@@H]2O[C@H](C)C[C@H](N(C)C)[C@H]2O)[C@](C)(O)C[C@@H](C)CN(C)[C@H](C)[C@@H](O)[C@]1(C)O |  |  |  |  | 5.01 µM (active) |  |  |  | 0.355 µM (active) | 5.36 µM (active)
40 | O=C(c1cc2ccccc2o1)N1CCN(Cc2ccccc2)CC1 | inactive | inactive |  |  |  |  |  | inactive | inactive | 
41 | Oc1cccc(O)c1O |  | inactive |  |  | inactive |  | 9.53 µM (active) | inactive |  | 
42 | O=c1n(CC2CO2)c(=O)n(CC2CO2)c(=O)n1CC1CO1 (centres undefined) |  | inactive | inactive | inactive |  |  |  | inactive |  | 
